# “And” between values parts separate entries of the source, which are not always exact repeats. Identical values can stand only once. Inconclusive results are not listed. A call without a number means that no potency is given here. The source made the active and inactive calls. Calls come from the whole dose curve; as a rule, active = well fitted cell-killing curve with a large enough effect in the repeat runs; inconclusive = weak or mixed curves, or effect the other way; inactive = no such curve, though single readings can be large or run the other way. Positions of bridges follow the written chain, without caps; N, C: chain ends. Non-standard residues stand in square brackets, D forms with d. Residues, ends and D or L forms follow the SMILES beside them. *: point of attachment. X1 = CC[C@@H](C)[C@@H](N)C1=N[C@H](C(=O)*)CS1; d(aIle) = CC[C@H](C)[C@@H](N)C(=O)O; dOrn = NCCC[C@@H](N)C(=O)O
# Experiment: qHTS assay for identifying genotoxic compounds that show differential cytotoxicity against isogenic chicken DT40 cell lines with known DNA damage response pathways - Rev3 mutant cell line (AID 743014); note: nearly all actives have a fitted effect of over 55% in size
# Conditions: chicken DT40 Rev3-/- viability, CellTiter-Glo, 40 h; series mostly up to 68.4 µM
# Potency is the fitted concentration of half-maximal effect.
row,SMILES,Potency
1,CCN(CC)CC#CCOC(=O)C(O)(c1ccccc1)C1CCCCC1 (configuration not stated),13.3 µM (active)
2,CC(=O)O[C@H]1C[C@@H]2CC[C@@H]3[C@H](CC[C@@]4(C)[C@H]3C[C@H]([N+]3(C)CCCCC3)[C@@H]4OC(C)=O)[C@@]2(C)C[C@@H]1[N+]1(C)CCCCC1,inactive
3,CCN(CC)CCOC[C@H]1O[C@@H](O)[C@H](OCCN(CC)CC)[C@@H](O)[C@@H]1O,inactive
4,CN=C(N)NCCC[C@H](N)C(=O)O,inactive
5,CSCC[C@H](NC(=O)[C@H](Cc1ccc(OS(=O)(=O)O)cc1)NC(=O)[C@@H](N)CC(=O)O)C(=O)NCC(=O)N[C@@H](Cc1c[nH]c2ccccc12)C(=O)N[C@@H](CCSC)C(=O)N[C@@H](CC(=O)O)C(=O)N[C@@H](Cc1ccccc1)C(N)=O,inactive
6,CCOC(=O)COc1ccc2c(=O)cc(-c3ccccc3)oc2c1,inactive
7,CC[C@@H](C)[C@H](N)C(=O)O,inactive
8,CCCCCCCCCCCC[n+]1ccc2ccccc2c1,0.298 µM (active)
9,O=C1CC[C@@H](C(=O)N[C@H]2C[C@@H]2c2ccccc2)N1,inactive
10,CC(C)(S)C(=O)N[C@@H](CS)C(=O)O,inactive
11,CC(C)(C)C(=O)OCC(=O)[C@H]1CC[C@H]2[C@@H]3CCC4=CC(=O)CC[C@]4(C)[C@H]3CC[C@]12C,inactive
12,NC[C@H]1O[C@H](O[C@H]2[C@H](O)[C@@H](O[C@H]3O[C@H](CO)[C@@H](O)[C@H](N)[C@H]3O)[C@H](N)C[C@@H]2N)[C@H](N)C[C@@H]1O,inactive
13,C/C(=C\C(=O)OCCCCCCCCC(=O)O)C[C@@H]1OC[C@H](C[C@@H]2O[C@H]2[C@@H](C)[C@H](C)O)[C@@H](O)[C@H]1O,1.5 µM (active)
14,O=[N+]([O-])c1ccc(O)c2ncccc12,2.66 µM (active)
15,Cc1cc(Br)ccc1NC(=O)CCl,5.45 µM (active)
16,O=P(O)(O)C(O)(Cn1ccnc1)P(=O)(O)O,inactive
17,CCOc1ccc(S(=O)(=O)O)c2cccnc12,inactive
18,FC(F)(F)COCC(F)(F)F,inactive
19,CC(=NCc1ccccc1)c1ccccc1O,inactive

row,SMILES,Potency
1,CC(=O)OCC(=O)[C@@]1(O)CC[C@H]2[C@@H]3CCC4=CC(=O)CC[C@]4(C)C3=CC[C@@]21C,inactive
2,O=C(O)/C=C/C(=O)Nc1ccc(S(=O)(=O)Nc2nccs2)cc1,inactive
3,Cc1onc(-c2c(F)cccc2Cl)c1C(=O)N[C@@H]1C(=O)N2[C@@H]1SC(C)(C)[C@@H]2C(=O)O,inactive
4,O=C(O)c1cc2cc(Cc3cccnc3)ccc2o1,inactive
5,CC[C@@H](C)[C@@H](N)C1=N[C@H](C(=O)N[C@@H](CC(C)C)C(=O)N[C@@H](CCC(=O)O)C(=O)N[C@@H](C(=O)N[C@@H]2CCCCNC(=O)[C@@H](CC(N)=O)NC(=O)[C@@H](CC(=O)O)NC(=O)[C@@H](Cc3cnc[nH]3)NC(=O)[C@@H](Cc3ccccc3)NC(=O)[C@@H]([C@H](C)CC)NC(=O)[C@@H](CCCN)NC2=O)[C@@H](C)CC)CS1 (X1-LE[d(aIle)][dK][dOrn][dI][dF][dH][dD][dN]; lactam 4-C),inactive
6,NC(=O)[C@H]1O[C@@H](O)[C@H](O)[C@@H](O)[C@@H]1O,inactive
7,CC(C)C[C@H](NC(=O)[C@@H](COC(C)(C)C)NC(=O)[C@H](Cc1ccc(O)cc1)NC(=O)[C@H](CO)NC(=O)[C@H](Cc1c[nH]c2ccccc12)NC(=O)[C@H](Cc1cnc[nH]1)NC(=O)[C@@H]1CCC(=O)N1)C(=O)N[C@@H](CCCN=C(N)N)C(=O)N1CCC[C@H]1C(=O)NNC(N)=O,inactive
8,Cc1c(N)nc([C@H](CC(N)=O)NC[C@H](N)C(N)=O)nc1C(=O)N[C@H](C(=O)N[C@H](C)[C@@H](O)[C@H](C)C(=O)N[C@H](C(=O)NCCc1nc(-c2nc(C(=O)NCCCCN=C(N)N)cs2)cs1)[C@@H](C)O)[C@@H](O[C@@H]1O[C@@H](CO)[C@@H](O)[C@H](O)[C@@H]1O[C@H]1O[C@H](CO)[C@@H](O)[C@H](OC(N)=O)[C@@H]1O)c1cnc[nH]1,1.33 µM (active)
9,NC(N)=NCCCCN=C(N)N,inactive
10,COc1ccc(/C=N/NC(=O)c2ccncc2)c(C(=O)O)c1OC,inactive
11,O=C1CCC(c2ccc(-n3ccnc3)cc2)=NN1,inactive
12,Cc1cnc(C(=O)O)c[n+]1[O-],inactive
13,COc1c(Br)cc(Br)c(C)c1Br,inactive
14,NCC(O)CC(=O)O (configuration not stated),inactive
15,O=C(N[C@H](CO)[C@H](O)c1ccc([N+](=O)[O-])cc1)C(Cl)Cl,7.5 µM (active) and 17.2 µM (active)
16,O=C(CCCN1CCN2CCCC2C1)c1ccc(F)cc1 (configuration not stated),2.11 µM (active)
17,Nc1nc(/C(=C/CC(=O)O)C(=O)N[C@@H]2C(=O)N3C(C(=O)O)=CCS[C@H]23)cs1,inactive
18,O=C1c2ccccc2CN2C(=O)c3ccccc3CN12,inactive

# Source: PubChem BioAssay (Tox21)
